High-throughput results as filed in PubChem BioAssay.
Most compounds without a hit are left out; they make up all but 1.8% or so of the library.
PERK inh: human PERK inhibition, primary cell-based screen; AID 1416; CHO PERK-DD fusion, SEAP luminescence translation reporter; 220,000 compounds, 0.17% hits; inhibition, % at 5.6 µM; Q9NZJ5;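 active = inhibition above the mean inhibition of all tested compounds plus 3 SD, set separately per screening campaign, cut at about 2.9% in these data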;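 also: PERK kinase domain activated by AP20187 dimerizer at 100 nM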
EP2 mod: modulators of human EP2 prostaglandin E2 receptor; EP2-expressing cells, cAMP HTRF FRET, PGE2 co-stimulation; induction, % at 25 µM; 260,000 compounds, 0.83% hits;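 active = compounds whose cAMP rise, as percent of the full-agonist control response, exceeds 60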;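 also: rat C6 glioma line stably carrying human EP2 under a CMV promoter; the protocol text gives 20 µM as final concentration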
eIF4E-4G inh: blocks eIF4E binding to eIF4G; P63073+Q04637; TR-FRET eIF4E-eIF4GI(517-606) binding, 2 h; inhibition, % at 21.7 µM; 220,000 compounds, 0.37% hits; AID 782;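 active = inhibition above about 30%, limit read from the data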
Target sequence (P63073 whole entry, looked up): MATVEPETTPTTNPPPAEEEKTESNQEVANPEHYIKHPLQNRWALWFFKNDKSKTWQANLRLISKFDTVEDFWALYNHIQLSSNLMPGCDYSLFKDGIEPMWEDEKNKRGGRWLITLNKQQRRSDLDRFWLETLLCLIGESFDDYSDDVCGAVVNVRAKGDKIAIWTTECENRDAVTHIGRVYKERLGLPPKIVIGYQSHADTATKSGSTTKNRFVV
Target sequence (Q04637 whole entry, looked up): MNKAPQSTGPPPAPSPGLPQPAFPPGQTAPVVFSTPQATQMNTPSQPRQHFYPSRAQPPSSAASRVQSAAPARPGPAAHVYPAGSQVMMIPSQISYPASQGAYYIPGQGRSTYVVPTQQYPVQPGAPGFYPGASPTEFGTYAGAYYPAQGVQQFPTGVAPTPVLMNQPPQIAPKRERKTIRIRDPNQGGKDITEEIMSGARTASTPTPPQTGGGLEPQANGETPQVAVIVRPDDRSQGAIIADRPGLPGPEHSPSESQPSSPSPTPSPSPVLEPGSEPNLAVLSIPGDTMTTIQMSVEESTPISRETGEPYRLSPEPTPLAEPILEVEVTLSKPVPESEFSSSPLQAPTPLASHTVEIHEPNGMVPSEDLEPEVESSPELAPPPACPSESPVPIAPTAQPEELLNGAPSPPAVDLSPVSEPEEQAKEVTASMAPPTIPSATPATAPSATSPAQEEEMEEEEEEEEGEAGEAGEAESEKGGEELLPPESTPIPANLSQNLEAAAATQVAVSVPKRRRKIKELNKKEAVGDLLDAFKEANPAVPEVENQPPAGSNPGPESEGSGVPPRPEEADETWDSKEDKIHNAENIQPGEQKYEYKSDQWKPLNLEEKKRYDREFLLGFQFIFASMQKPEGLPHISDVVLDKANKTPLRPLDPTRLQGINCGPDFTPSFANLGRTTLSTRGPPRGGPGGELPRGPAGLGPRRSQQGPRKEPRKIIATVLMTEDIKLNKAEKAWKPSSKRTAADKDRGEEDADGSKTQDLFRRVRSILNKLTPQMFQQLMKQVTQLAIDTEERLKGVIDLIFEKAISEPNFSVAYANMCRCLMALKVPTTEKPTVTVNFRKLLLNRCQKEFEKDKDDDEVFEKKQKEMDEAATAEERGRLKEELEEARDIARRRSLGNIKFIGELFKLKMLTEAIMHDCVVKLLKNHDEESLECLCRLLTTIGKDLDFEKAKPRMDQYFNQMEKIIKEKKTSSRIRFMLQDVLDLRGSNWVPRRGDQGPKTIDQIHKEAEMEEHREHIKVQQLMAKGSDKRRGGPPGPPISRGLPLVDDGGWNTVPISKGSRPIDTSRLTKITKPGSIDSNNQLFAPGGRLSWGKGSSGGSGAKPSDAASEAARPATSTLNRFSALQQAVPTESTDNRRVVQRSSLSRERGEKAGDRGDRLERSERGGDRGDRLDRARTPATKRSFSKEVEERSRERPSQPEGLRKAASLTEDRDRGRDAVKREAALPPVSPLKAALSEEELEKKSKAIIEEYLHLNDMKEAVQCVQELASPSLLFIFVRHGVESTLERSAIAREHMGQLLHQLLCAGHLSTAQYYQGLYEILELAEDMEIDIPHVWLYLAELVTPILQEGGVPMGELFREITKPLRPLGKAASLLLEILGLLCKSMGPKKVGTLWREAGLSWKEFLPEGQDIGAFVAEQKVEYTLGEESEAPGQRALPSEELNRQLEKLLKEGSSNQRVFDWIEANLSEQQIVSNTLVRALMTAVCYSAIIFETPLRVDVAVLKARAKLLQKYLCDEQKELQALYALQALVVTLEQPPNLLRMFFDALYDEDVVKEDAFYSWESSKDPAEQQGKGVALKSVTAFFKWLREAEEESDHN
EP2 antag: EP2 receptor (human) inhibition | P43116 | C6 glioma cells expressing human EP2, cAMP TR-FRET; cells stimulated with saturating PGE2 | inhibition, % at 25 µM | 260,000 compounds, 0.52% hits | AID 1422;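 active = percent inhibition above 40 after rounding to a whole number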;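 also: rat C6 glioma host cells with rolipram phosphodiesterase inhibitor present; the protocol text gives 20 µM as final concentration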
Numbers stand for hits; ! = not confirmed by another sample; [ ] = remark or other dose.

What do the screens show for `Cc1ccc(C(=O)N(CC(=O)NC2CCCC2)c2ccc3c(c2)CCC3)s1`?
EP2 mod: inactive; EP2 antag: inactive

How did c1ccc(Cn2c(-c3cncs3)nc3ccccc32)cc1 do in these assays?
PERK inh: inactive; EP2 mod: inactive; eIF4E-4G inh: inactive; EP2 antag: inactive

What do the screens show for `CSC(=Nc1ccccc1)Nc1ccccc1`?
PERK inh: 2.9; EP2 mod: inactive; eIF4E-4G inh: inactive; EP2 antag: inactive

How did O=C(Nc1ccccc1Cl)c1ccccc1Cc1ccccc1 do in these assays?
PERK inh: inactive; EP2 mod: 63.9; eIF4E-4G inh: inactive; EP2 antag: inactive

How did Cc1cc2c(cc3c(=O)n(CC(=O)N(Cc4cccnc4)C4CC4)nc(C)n32)s1 do in these assays?
EP2 mod: inactive

Results for CCOc1ccccc1/C=C(\NC(=O)c1ccccc1)C(=O)NCCC(=O)O ?
PERK inh: inactive; EP2 mod: inactive; eIF4E-4G inh: inactive; EP2 antag: inactive

Results for CSc1ccc2c(c1)N(CCC1CCCCN1C)c1ccccc1S2 (centres undefined) ?
PERK inh: inactive; EP2 mod: inactive; eIF4E-4G inh: inactive; EP2 antag: inactive

What do the screens show for `Nc1cccc(NC(=O)CN2CCCCC2)c1`?
EP2 mod: inactive; EP2 antag: inactive

What do the screens show for `CCn1c(CCCc2nc3c([nH]2)c(=O)n(C)c(=O)n3C)nc2c1c(=O)n(C)c(=O)n2C`?
EP2 mod: inactive; EP2 antag: 44.8

Results for COc1ccc(OC)c(S(=O)(=O)N2CCN(c3c(C)cccc3C)CC2)c1 ?
PERK inh: inactive; EP2 mod: inactive; eIF4E-4G inh: 73; EP2 antag: inactive

What do the screens show for `O=C(O)c1cc(-c2ccco2)nc2ccccc12`?
PERK inh: inactive; EP2 mod: inactive; eIF4E-4G inh: inactive; EP2 antag: inactive

How did Cc1nn(C)cc1S(=O)(=O)NCCCN(C)c1ccccc1 do in these assays?
EP2 mod: inactive; EP2 antag: inactive

What do the screens show for `O=C(Nc1ccc2nn(-c3ccccc3)nc2c1)c1ccco1`?
PERK inh: inactive; EP2 mod: inactive; eIF4E-4G inh: inactive; EP2 antag: 41.2!

Results for Brc1cccc(Cn2c(-c3cncs3)nc3ccccc32)c1 ?
PERK inh: inactive; EP2 mod: 61.0; eIF4E-4G inh: inactive; EP2 antag: inactive

Results for O=C(NCC1(c2ccccc2)CCCC1)C1(c2ccccc2)CCCC1 ?
PERK inh: inactive; EP2 mod: 61.7; eIF4E-4G inh: inactive; EP2 antag: inactive

Results for O=C(NCCc1nc(-c2cccnc2)n[nH]1)C1CC1 ?
EP2 mod: inactive

What do the screens show for `Cn1c(=O)c2[nH]c(CCCCc3nc4ccccc4[nH]3)nc2n(C)c1=O`?
EP2 mod: inactive; EP2 antag: 40.6

Results for COc1ccc2[nH]c(=O)c(CN(CCN3CCCC3)C(=O)Nc3ccccc3Cl)cc2c1 ?
EP2 mod: inactive; eIF4E-4G inh: 57.6; EP2 antag: inactive

Results for CCN(CC)c1ccc2nc3ccccc3[n+](CC)c2c1 ?
EP2 mod: inactive; EP2 antag: active

Results for CCOC(=O)c1cc2c(ccn2C)n1Cc1ccccc1C ?
PERK inh: inactive; EP2 mod: 62; eIF4E-4G inh: inactive; EP2 antag: inactive

Results for COC(=O)C1=CN(Cc2ccc(OC)cc2)C=C(C(=O)OC)C1c1ccsc1 ?
PERK inh: inactive; EP2 mod: 61; eIF4E-4G inh: inactive; EP2 antag: inactive

How did COc1ccc(/C=N/n2c(-c3cccs3)n[nH]c2=S)cc1 do in these assays?
PERK inh: inactive; EP2 mod: inactive; eIF4E-4G inh: 33; EP2 antag: inactive

Results for CCCCNc1nc(NC)nc(Cl)c1SC ?
PERK inh: inactive; EP2 mod: 63.1; eIF4E-4G inh: inactive; EP2 antag: inactive

What do the screens show for `COC(=O)C1C2C=CC3(CN(CCc4ccccc4)C(=O)C13)O2` (centres undefined)?
PERK inh: inactive; EP2 mod: inactive; eIF4E-4G inh: inactive; EP2 antag: 51!

How did Clc1ccc(-c2cc(COc3ccc4ccccc4c3)no2)cc1 do in these assays?
PERK inh: inactive; EP2 mod: inactive; eIF4E-4G inh: inactive

What do the screens show for `O=C(NCc1ccccc1)N1CCCC1c1nc(-c2cnccn2)n[nH]1` (centres undefined)?
EP2 mod: inactive; EP2 antag: inactive

What do the screens show for `CCn1c(SCC(=O)Nc2ccc(Cl)cc2)nnc1-c1ccncc1`?
EP2 mod: inactive; EP2 antag: inactive

Results for COC(=O)CSc1ccc(-c2nc3ccc(C)cc3[nH]2)cn1 ?
PERK inh: inactive; EP2 mod: inactive; eIF4E-4G inh: inactive; EP2 antag: 59

What do the screens show for `COc1ccc(N/C=C(\C#N)c2nc3ccccc3n2C)c(OC)c1`?
PERK inh: inactive; EP2 mod: 63.0; eIF4E-4G inh: inactive; EP2 antag: inactive

How did CCN(CC)c1ncnc2scc(C3COc4ccccc4O3)c12 (centres undefined) do in these assays?
PERK inh: inactive; EP2 mod: 63.8; eIF4E-4G inh: inactive; EP2 antag: inactive

What do the screens show for `CCOC(=O)c1c(C(C)(C)C)oc2ccc(O)cc12`?
PERK inh: inactive; EP2 mod: inactive; eIF4E-4G inh: inactive; EP2 antag: inactive

Results for COc1cc(/C=C2\SC(=O)N(c3ccc(Cl)cc3)C2=O)cc([N+](=O)[O-])c1O ?
PERK inh: inactive; EP2 mod: inactive; eIF4E-4G inh: 71.4; EP2 antag: inactive

What do the screens show for `CCOC(=O)c1c(-c2ccncc2)csc1N`?
PERK inh: inactive; EP2 mod: inactive; eIF4E-4G inh: inactive; EP2 antag: inactive

What do the screens show for `CCCN1/C(=C2/SC(=S)N(CC)C2=O)C=Cc2ccccc21`?
PERK inh: inactive; EP2 mod: 62.6; eIF4E-4G inh: inactive; EP2 antag: inactive

Results for CC(C)[C@]1(Cl)CC[C@H]2[C@]3(C)CCC[C@@](C)(C(=O)O)[C@H]3C[C@@H](Cl)[C@]2(Cl)[C@H]1Cl ?
EP2 mod: inactive; EP2 antag: 47.6

Results for O=C(O)c1cc(-c2ccco2)nn1-c1ccc(Cl)cc1 ?
PERK inh: inactive; EP2 mod: inactive; eIF4E-4G inh: 31.2; EP2 antag: inactive

How did O=C(Nc1cc2nn(-c3ccccc3)nc2cc1Cl)c1ccco1 do in these assays?
PERK inh: inactive; EP2 mod: inactive; eIF4E-4G inh: inactive; EP2 antag: inactive

Results for CN(C)c1ccc(C(=C2C=CC(=[N+](C)C)C=C2)c2ccc(N(C)C)cc2)cc1 ?
EP2 mod: inactive; EP2 antag: inactive

What do the screens show for `CCOC(=O)c1c(C)oc2ccc(O)cc12`?
PERK inh: 3.4; EP2 mod: inactive; eIF4E-4G inh: inactive; EP2 antag: inactive

What do the screens show for `COc1cccc(NC(=O)CCCSc2nc(-c3ccco3)cc(C(F)(F)F)n2)c1`?
EP2 mod: inactive; EP2 antag: inactive

How did Cc1ccc(-n2nc(-c3ccco3)cc2C(=O)O)c(C)c1 do in these assays?
PERK inh: inactive; EP2 mod: inactive; eIF4E-4G inh: 40.0; EP2 antag: inactive
